# Bioassay records deposited in PubChem BioAssay by National Center for Advancing Translational Sciences (NCATS).
# HT1080NT lethal: kills 2HG-producing HT-1080-NT fibrosarcoma cells; HT-1080-NT fibrosarcoma viability, CellTiter-Glo ATP luminescence, 48 h; 360,000 tested, 1.6% active; Potency, µM (top dose mostly 46.1 µM), inactives show top-dose activity, negative = less viability, actives largely listed as cytotoxic; AID 686970;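 further: NT is the 2HG producing partner of a matched IDH1 knockdown line; potency means the concentration at half of the fitted maximal effect; 0% = DMSO-treated cells and -100% = media-only wells without cells; nearly all actives have a fitted effect of over 55% in size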
#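 Viability of the 2HG-overproducing fibrosarcoma line after 48 hours of compound exposure at 37 degrees C was determined by luminescence with CellTiter-Glo, and concentration-effect curves were then fitted and categorized.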
# IL1B secr inh: inflammasome signaling inhibition, IL-1 beta readout; activity change, % at 57.5 µM; AID 743279; 360,000 tested, 4.7% active; THP-1 LPS/ATP IL-1B secretion, AlphaLISA, 16 h; hits give low values; in the data active means activity change below about -50%; inconclusive means mostly about -30% to -49%
#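 THP-1 cells pretreated 1 hr with compounds (up to 57.5 uM final), then stimulated with LPS (250 ng/mL final) plus ATP (1.25 mM final); secreted IL-1B measured by AlphaLISA after 16 hr, decreased signal indicating inhibition.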
# HT1080 IDH1KD tx: toxicity to HT-1080 IDH1 knockdown cells (counter line); HT-1080 IDH1 knockdown viability, ATP luminescence, 48 h; 360,000 tested, 2% active; AID 686971; Potency, µM (doses to about 46.1 µM), inactives show at the highest dose activity, negative = toxicity, actives largely listed as cytotoxic;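 further: potency means the concentration at half of the fitted maximal effect; 0% = DMSO wells and -100% = cell-free medium wells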
#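 Assay cells: HT-1080 with IDH1 knockdown, 750 per well, RPMI/5% FBS. Exposure: 48 h at 37 °C following 2 h pre-incubation. Read: CellTiter-Glo luminescence; fitted concentration-response, curve class assigned.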
# DT40 TDP1 CPT: growth inhibition of DT40 Tdp1-/-;hTDP1 cells with camptothecin (screen for TDP1 inhibitors) | chicken DT40 Tdp1-/-;hTDP1 cells + 20 nM CPT, ATP luminescence, 48 h | Potency, µM (doses to about 46.2 µM), inactives show top-dose activity change, negative = growth inhibition, usual class: inhibitors | 420,000 tested, 12% active; further: potency means the concentration at half of the fitted maximal effect; nearly all actives have a fitted effect of over 55% in size
#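 Chicken DT40 Tdp1-/- cells stably complemented with human TDP1 were seeded at 400 cells/well in medium containing 20 nM camptothecin, exposed to pin-transferred compounds, and grown at 37 °C for at least 48 hr. Viability was read as ATP luminescence.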
# TDP1 cell noCPT: qHTS for Inhibitors of human tyrosyl-DNA phosphodiesterase 1 (TDP1): qHTS in cells in absence of CPT; DT40 Tdp1-/- hTDP1 cells, no CPT, ATP luminescence, 48 h; Potency, µM (titrated, usually from 46.2 µM), without a hit: top-dose activity change, negative = growth inhibition, usual class: inhibitors; 420,000 tested, 15% active; AID 686978, 2013; further: potency means the concentration at half of the fitted maximal effect; nearly all actives have a fitted effect of over 55% in size
#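 A cellular qHTS used chicken DT40 cells lacking endogenous Tdp1 but carrying stably transfected human TDP1. Compounds were applied without camptothecin, and cell growth kinetics were judged by ATP-dependent luminescence after ≥48 hr.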
# Active calls of the source: *; i = inactive; ? = inconclusive; · = no result shown; [ ] = another dose, or the depositor's remark. An excerpt weighted towards active compounds, which were near 19% of everything screened. Unless noted, the call rests on the fitted dose curve; in most records, active means well fitted curve in the direction sought with a large enough effect; inconclusive means small, poorly fitted or top-dose-only effect, or another doubt; inactive means no such curve, though single readings can be large; an effect the other way counts as inactive or inconclusive. Unless noted, on the % scale 0 is the no-effect control and ±100 the full control effect.
SMILES,HT1080NT lethal,IL1B secr inh,HT1080 IDH1KD tx,DT40 TDP1 CPT,TDP1 cell noCPT
Cc1cccc(NC(=O)C2CCC(CNS(=O)(=O)c3ccc4c(c3)CCCC(=O)N4)CC2)c1C (stereo unspecified),·,·,·,?,-26.2%
COc1ccc([C@@H](C)NC(=O)c2ccc3oc(C(C)C)nc3c2)cc1,5.2%,9.0,17.5%,?,16.4µM*
CCOc1ccc(Nc2nc(N)c([N+](=O)[O-])c(N3CCN(CC)CC3)n2)cc1,-24.3%,-25.9,-13.2%,?,-18.3%
CCC(=O)Nc1ccc2nc(SCc3ccc(C)cc3)sc2c1,·,·,·,-26.3%,?
CCOC(=O)C1(Cc2cccc(Cl)c2)CCCN(C(=O)c2cc(C)on2)C1 (stereo unspecified),5.3%,-1.0,4.2%,18.4µM*,20.6µM*
COc1ccccc1C(=O)COC(=O)C(NC(=O)Cc1ccccc1)C(C)C (stereo unspecified),-2.5%,18.7,0.0%,?,?
COc1ccc(/C=N/NC(=O)Nc2cccc3nsnc23)cc1OC,8.3%,-15.2,23.1%,9.2µM*,9.2µM*
CSc1ccc(CN(C)C(=O)C(Cc2ccccc2)NC(=O)c2ccccc2)cc1 (stereo unspecified),-1.6%,8.1,-1.9%,?,?
N#CC(C#N)=C1C=CC=CN1/C(=C\c1ccco1)C(=O)c1ccc(Cl)cc1,?,-100.7*,?,0.581µM*,0.92µM*
O=C(CSC1=N/C(=C/c2ccc(Cl)c(Cl)c2)C(=O)N1c1ccccc1F)NC1CC1,0.0%,-7.4,-8.0%,16.4µM*,16.4µM*
O=c1[nH]cnc2sc3c(c12)CCN(Cc1ccccc1)C3,5.7%,24.5,2.7%,?,?
Cc1cc(C)c2c(c1)-c1c(ssc1=S)C(C)(C)N2C(=O)CSc1nncn1C,?,-10.9,18.4µM*,25.9µM*,23.1µM*
C#CCOC(=O)Nc1ccc(OCC(F)(F)F)nc1,-11.6%,-1.3,-5.5%,9.2µM*,7.31µM*
Cc1ccc(NC(=O)CSc2nccn2Cc2ccco2)c(C)c1,4.2%,-2.7,0.4%,-27.6%,-0.1%
CC(C)C[C@H]1CN=C(Nc2ccccc2)N1CCc1cccc(F)c1,3.1%,-52.4*,-16.6%,10.3µM*,?
O=C(NNC(=O)C1CCN(S(=O)(=O)c2ccccc2)CC1)c1ccccc1O,?,135.5,?,7.31µM*,25.9µM*
Cc1cc(-c2ccccc2)nc(N(C)NC(=O)c2c(F)cccc2F)c1S(C)(=O)=O,-8.0%,-19.3,-3.2%,?,23.1µM*
CC(=O)Nc1ccc(NC(=O)CCC(=O)Oc2ccc(C)cc2)cc1,11.0%,9.7,-2.4%,8.3%,-14.8%
COc1ccc(/C=N/NC(=O)CC(=O)N/N=C/c2ccc(OC)cc2)cc1,-5.4%,-4.9,0.5%,-12.7%,?
COc1ccc(NC(=O)c2ccc3c(c2)c(C)c(C)n3Cc2ccc(F)cc2)cc1,·,·,·,5.17µM*,4.61µM*
Cc1ccc(NC(=O)CN2CCc3ccccc3C2)cc1S(=O)(=O)N1CCOCC1,1.1%,15.4,1.2%,?,?
COc1ccc(N(Cc2cc3ccccc3[nH]c2=O)C(=O)c2cccc(Cl)c2)cc1,·,·,·,16.4µM*,23.1µM*
Cn1cccc1C1C(C#N)=C(N)OC2=C1C(=O)CC(C)(C)C2 (stereo unspecified),7.8%,9.5,2.2%,-3.4%,1.1%
O=C(CSc1nnc(CNC(=O)C23CC4CC(CC(C4)C2)C3)n1-c1ccccc1)Nc1ccccc1,-3.2%,15.4,-2.7%,?,?
O=C(NCCN1CCOCC1)c1cc(-c2ccccc2Cl)nc2ccccc12,0.5%,3.6,-4.8%,1.4%,0.6%
SMILES,HT1080NT lethal,IL1B secr inh,HT1080 IDH1KD tx,DT40 TDP1 CPT,TDP1 cell noCPT
CCCCCCCOc1ccc(OC(=O)c2ccncc2)cc1,0.0%,7.8,5.8%,9.2µM*,10.3µM*
CCOc1ccc(NC(=O)C2CC(=O)N(c3ccc(C(C)C)cc3)C2)cc1 (stereo unspecified),·,·,·,-2.3%,-4.2%
COc1cccc(N(CC(=O)Nc2ccc3c(c2)OCO3)S(=O)(=O)c2ccccc2)c1,-13.3%,?,-10.3%,?,?
COc1ccc(CCNC(=O)C2COc3ccccc3C2)cc1OC (stereo unspecified),·,·,·,-7.4%,-14.6%
CC(C)(C)c1ccc(-c2nc3c(C#N)c(-c4ccc5c(c4)OCO5)ccn3n2)cc1,-1.4%,40.8,0.6%,18.4µM*,13µM*
CC1CCCN(c2nc(NCc3ccco3)nc(N)c2[N+](=O)[O-])C1 (stereo unspecified),?,-12.2,-12.5%,?,?
O=C(NCCCN1CCOCC1)/C(=C/c1ccc(F)cc1)NC(=O)c1ccccc1,-17.5%,25.2,0.2%,2.7%,-9.5%
COc1ccccc1CC(=O)N1CCN(c2ccc([N+](=O)[O-])cc2)CC1,-10.7%,?,-7.7%,14.6µM*,9.2µM*
COCCCNC(=O)Cn1cnc(C(=O)Nc2ccc(C)c(C)c2)n1,8.8%,1.0,11.6%,-11.8%,-17.0%
c1coc(CNc2nc(NCc3ccco3)c3ccccc3n2)c1,·,·,·,11.2µM*,12.6µM*
CC1CCN(c2ccc(/C=C(\C#N)c3nn(-c4ccccc4)c(N)c3C#N)cc2[N+](=O)[O-])CC1,?,0.0,?,18.4µM*,8.2µM*
CCc1ccc(NC(=O)C2CCC(CNS(=O)(=O)c3ccc4c(c3)CC(C)N4C(C)=O)CC2)cc1 (stereo unspecified),·,·,·,20.6µM*,7.31µM*
C[C@@H](C(=O)NCCc1ccc(F)cc1)N1C(=O)N2CCc3c([nH]c4ccccc34)[C@@]2(C)C1=O,-14.1%,-9.4,-21.7%,11.6µM*,11.6µM*
CC(C)Sc1ncc(Cl)c(C(=O)N(Cc2ccc(N(C)C)cc2)C2CCS(=O)(=O)C2)n1 (stereo unspecified),·,·,·,16.4µM*,?
O=C(Nc1ccnn1C1CCN(Cc2cc(Cl)ccc2O)CC1)c1cccnc1,3.5%,18.3,-2.0%,?,-1.1%
COc1ccc(NC(=O)C2CCC(CNS(=O)(=O)c3ccc(Br)s3)CC2)cc1OC (stereo unspecified),·,·,·,3.5%,-15.7%
O=C(/C=C/c1ccc2c(c1)OCCCO2)c1ccc2ccccc2c1O,-28.8%,12.1,?,?,11.6µM*
COc1ccccc1NC(=O)COC(=O)COc1cccc2c1OC(C)(C)C2,12.1%,1.0,11.8%,-10.5%,-13.8%
Cc1cc(-c2cc(F)cc3c2OC(CNC(=O)CCn2cncn2)C3)ccc1F (stereo unspecified),·,·,·,13.6%[9.04 µM],-2.1%
CCOc1cccc2cc(C(=O)NC(C)c3ccccc3)c(=N)oc12 (stereo unspecified),-11.2%,i,1.2%,?,25.9µM*
Cc1ccc(CN(Cc2ccco2)c2cnc(S(C)(=O)=O)nc2C(=O)Nc2ccc(Br)cc2)o1,·,·,·,18.4µM*,?
